Screens as filed in PubChem.
Only some compounds are listed: those with a hit (about 2.4% of all), similar ones and a draw of the others.
D2 PAM-1: positive allosteric modulators of human D2 dopamine receptor | P14416 | AID 624464 | DiscoveRx D2 beta-arrestin cells, luminescence, 90 min; 100% = 57 uM dopamine signal | potentiation, % (no concentration beside the values) | 360,000 tested, 0.23% active; in the data active = potentiation above about 50%
Target sequence (P14416 whole entry, looked up): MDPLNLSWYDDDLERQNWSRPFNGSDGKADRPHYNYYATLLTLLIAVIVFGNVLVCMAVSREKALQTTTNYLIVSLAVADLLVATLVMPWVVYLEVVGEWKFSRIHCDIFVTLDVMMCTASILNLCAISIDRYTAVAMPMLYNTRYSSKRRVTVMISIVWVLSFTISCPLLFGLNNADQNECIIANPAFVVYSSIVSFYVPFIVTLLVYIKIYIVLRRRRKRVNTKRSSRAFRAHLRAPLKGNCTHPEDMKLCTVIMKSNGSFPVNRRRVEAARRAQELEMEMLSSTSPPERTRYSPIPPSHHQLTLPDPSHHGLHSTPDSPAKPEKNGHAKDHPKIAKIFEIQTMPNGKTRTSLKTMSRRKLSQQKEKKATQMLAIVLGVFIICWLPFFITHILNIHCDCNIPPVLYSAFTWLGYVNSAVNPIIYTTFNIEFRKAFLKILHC
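PathHunter beta-arrestin assay in DiscoveRx D2 cells. Compounds were added with an EC20 of dopamine (50 nM final) for 90 min at 37 deg C. Luminescence was read 1 h after detection reagent, with 57 uM dopamine as the EC100 control.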
D2 ag-1: D2 dopamine receptor (human) agonism; HEK293 T-REx D2 cells, calcium flux agonist mode; activation, % at 2 µM; 340,000 tested, 0.53% active; AID 485358;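 active = activation over 3 SD above normal in the single-dose calcium agonist read, cut at about 30% in these data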
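Agonism scored from kinetic calcium signal (1 read/sec, 180 s) following compound pin transfer, after a 10 s baseline. Cells: HEK293 Trex line expressing inducible D2 receptor coupled to calcium, dye-loaded after overnight culture at 30 C.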
D2 antagonist: D2 dopamine receptor (human) antagonism; HEK293 TREx D2 cells, calcium flux, dopamine EC80; inhibition, % at 10 µM; 340,000 tested, 2% active; AID 485344; in the data active = inhibition above about 30%; inactive = below that, where a call was filed
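Measurement of antagonist activity uses fluorescent calcium dye in inducible HEK293 T-REx D2 cells: 10 s baseline, compound addition with 180 s read, EC80 dopamine addition with a further 180 s read.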
D2 PAM-2: positively modulates the human D2 dopamine receptor allosterically; P14416; potentiation, % at 10 µM; HEK293 T-REx D2, calcium flux, EC20 dopamine potentiation; 340,000 tested, 0.34% active; AID 485347;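 active = potentiation over 3 SD above the plate norm, cut at about 30% in these data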
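Potentiation of an EC20 dopamine calcium response measured kinetically over 180 s, after a preceding 180 s compound-only read flagging agonists. Cells: inducible Hek293 Trex D2 line, 4000/well, cultured overnight at 30 C before dye loading.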
D2 ag-2: activates the human D2 dopamine receptor; DiscoveRx PathHunter D2 beta-arrestin, luminescence, 90 min; 100% = 57 uM dopamine signal; activation, % (concentration not given with the values); 360,000 tested, 0.084% active; in the data active = activation above about 40%
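Agonist mode: compounds alone added to overnight-plated D2 PathHunter cells for 90 min at 37 C, with 57 uM final dopamine (EC100) defining full response. Beta-arrestin recruitment detected by chemiluminescent reagent, read after 1 h at ambient temperature.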
A number is an active result; . = inactive; ? = inconclusive; / = no result given.

SMILES | D2 PAM-1 | D2 ag-1 | D2 antagonist | D2 PAM-2 | D2 ag-2
CCC(C(=O)OCC(=O)C1(O)CCC2C3CCC4=CC(=O)CCC4(C)C3C(O)CC21C)C(C)C (stereo not given) | 55.6 | / | / | / | .
O=C(N/N=C/c1cc(Br)c(Br)o1)c1cc2ccccc2o1 | . | . | 33.1 | . | .
O=C(C1CC1)N1CCc2cc(Br)cc(S(=O)(=O)N3CCCCCC3)c21 | . | . | . | . | .
Cn1c(=O)n(C)c2cc(N3CCCCC3)c(NC(=O)c3c(F)cccc3F)cc21 | / | . | / | . | /
COc1cccc(NC(=O)C2CCN(S(=O)(=O)c3ccc4c(c3)CC(C)N4C(C)=O)CC2)c1 (stereo not given) | . | . | . | . | .
COc1cc(CCCN[C@H](CN)Cc2ccccc2)cc(OC)c1OC | . | . | . | . | .
CN(CCC(=O)Nc1ccc2c(c1)OCO2)Cc1ccccc1 | . | . | . | . | .
CC1CCC(=NNC(=O)Cc2ccccc2)CC1 (stereo not given) | . | . | 43 | . | .
CC(Sc1ncccn1)C(=O)Nc1ccc2c(c1)OCCO2 (stereo not given) | . | / | / | / | .
COc1ccc(CNC(=O)C(C)OC(=O)c2cccs2)cc1 (stereo not given) | . | . | . | 33 | .
Oc1ccc2ccccc2c1C=Nc1ccccc1-c1nc2ccccc2[nH]1 | 53 | . | 41 | . | .
CCCN(CCC)C(=O)CSc1ncccc1C(=O)O | . | 38 | . | . | .
CCCCC(=O)Nc1cccc(OCc2cc(=O)n3ccccc3n2)c1 | / | . | / | . | /
C=CCN(CC=C)CCOc1cccc2ccccc12 | . | 35.2 | . | . | .
CCSc1nnc(NC(=O)c2csc3c2CCCC3)s1 | . | . | 40 | . | .
Cc1ccc(NC(=O)[C@H](NC(=O)[C@@H]2Cc3ccccc3CN2)c2ccccc2)cc1 | . | . | . | . | .
O=C1CCN2C=Nc3cccc4ccc1c2c34 | . | 47.4 | . | . | .
c1ccc2c(c1)OCC(CNCC1COc3ccccc3O1)O2 (stereo not given) | . | 37 | 64 | . | .
Cc1sc2ncnc(NCC(c3ccco3)N3CCCC3)c2c1C (stereo not given) | . | . | 32 | . | .
CCN(CC)c1ccc2cc(S(=O)(=O)c3ccc(Cl)cc3)c(=O)oc2c1 | . | 68.0 | . | . | .
CCOC(=O)N1CCN(C(=O)C2CCN(S(=O)(=O)c3c(C)cc(C)cc3C)CC2)CC1 | . | / | / | / | .
COc1cc(NC(=O)CCc2c(C)nc3c(c(C)nn3-c3ccccc3)c2C)cc(OC)c1OC | / | . | / | . | /
Cn1nccc1/C=C(/C#N)S(=O)(=O)c1ccccc1 | . | . | 31 | . | .
CCN(CC)c1ccc2c(C)c(Cl)c(=O)oc2c1 | . | . | . | . | .
COc1cc(NS(=O)(=O)c2ccc(NC(=O)c3ccccc3C(=O)O)cc2)nc(OC)n1 | / | . | / | . | /
SMILES | D2 PAM-1 | D2 ag-1 | D2 antagonist | D2 PAM-2 | D2 ag-2
Cc1ccc(/C=N/NC(=O)CSc2nnc(-c3ccc(Cl)cc3)n2-c2ccc(Cl)cc2)o1 | 84 | . | . | . | .
CC1CCc2nc(NC(=O)CN3CCN(c4ccccc4)CC3)sc2C1 (stereo not given) | . | . | . | . | .
Cc1cc(OCC(O)CN2CCc3ccccc3C2)cc(C(C)C)c1 (stereo not given) | . | . | . | . | ?
Fc1ccc(NC(=S)NC2CC3CCCC(C2)N3Cc2cccs2)cc1 (stereo not given) | . | . | . | . | .
Cc1c(Cl)cccc1NC(=O)CN1C(=O)COc2ccc(S(=O)(=O)N3CCOCC3)cc21 | / | . | / | . | /
COc1ccccc1N1CCN(Cc2nc(-c3ccc(F)cc3)oc2C)CC1 | . | . | 80.0 | . | .
CC(=O)Nc1ccc(OCC(O)CN2CCN(c3ccc(C)c(Cl)c3)CC2)cc1 (stereo not given) | . | . | . | . | .
Cc1c(/C=C(\C#N)C(=O)NCc2ccccc2)cc(C#N)n1C | . | . | 36.5 | . | .
O=C(CSc1nnc(-c2ccccc2)c(-c2ccccc2)n1)NCCc1ccccc1 | / | . | / | . | /
CCN(CC)c1ccc(NC(=O)C2CCN(S(=O)(=O)c3c(C)noc3/C=C/c3ccccc3F)CC2)c(C)c1 | / | . | / | / | /
CCc1ccccc1NC(=O)Nc1c[nH]c(=O)[nH]c1=O | / | . | / | . | /
CC(=O)c1ccc(OC(=O)COc2ccccc2Cl)cc1 | . | . | 47.8 | . | .
CC(=O)Nc1ccc(N2CCCC2)cc1 | . | . | . | . | .
OC(COc1ccc(F)cc1)CN1CCN(c2ccccc2F)CC1 (stereo not given) | . | . | 87 | . | .
CC(CN(C)C)CN1c2ccccc2Sc2ccccc21 (stereo not given) | . | . | 76 | . | .
COc1ccc(-c2cc(C)no2)cc1S(=O)(=O)Nc1cccc(C(F)(F)F)c1 | / | . | / | . | /
Nn1c(SCCOc2ccccc2)nnc1-c1cccnc1 | . | . | 32.7 | . | .
CC(=O)Nc1cccc(C(=O)/C=C/c2ccc(N(C)C)cc2)c1 | ? | 85.9 | 35.0 | . | .
CCOc1ccc(Oc2c(C)oc3cc(O)ccc3c2=O)cc1 | . | . | . | . | .
Cc1ccc(/C=N/NC(=O)Cn2nnc(N)n2)cc1 | . | . | 41 | . | .
Cc1ccc(C(=O)Nc2cc(-c3nc4ncccc4o3)ccc2C)c(C)c1 | / | / | / | . | /
CCn1cc(CN2CCC(C(=O)Nc3ccc(Oc4cccnc4)cc3)CC2)cn1 | . | . | 31 | . | .
Cc1ccc(-n2ncc(C(=O)NCCCN3CCN(c4cccc(Cl)c4)CC3)c2-n2cccc2)cc1 | / | . | / | . | /
Cc1nc(/N=C(\N)NC(=O)N2c3ccccc3Sc3ccccc32)nc2ccccc12 | 55.0 | . | . | . | .
Cc1ccc2c(C)c(C(=O)N3CCN(Cc4ccc5c(c4)OCO5)CC3)oc2c1C | . | . | . | . | .
CCOc1ccc(Cc2onc3c2C(=O)CCC3)cc1OCC | . | . | . | . | .
CCOc1ccc(N(CC(=O)NC(C)CC)S(C)(=O)=O)cc1 (stereo not given) | . | . | 38 | . | .
Cc1ccc2c(C)c(C(=O)N(Cc3ccc(Cl)cc3)C3CCS(=O)(=O)C3)oc2c1 (stereo not given) | / | . | / | . | /
COc1ccc(-c2[nH]c(-c3cccc(OC)c3)nc2SCC(=O)NCc2ccco2)cc1 | . | . | 39 | . | .
CC1CCN(S(=O)(=O)c2ccc(NC(=O)CN3CCN(C)CC3)cc2)CC1 | . | . | . | . | .
